The panel holds about 79,000 compounds, 15% with a hit somewhere; the sample as a whole holds those more often. No stated cut-off is given here; in the data, active means growth inhibition above about 70%; inactive means the rest.
Experiments:
[1] = NCI Yeast Anticancer Drug Screen. Data for the rad50 strain (AID 155);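 further: 0% = growth of vehicle-only cultures of the same strain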; details: S. cerevisiae rad50 strain growth inhibition; at 50.0 µM; hits give high values
Method in brief: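 DNA repair mutant yeast, compound exposure, growth read-out; inhibition is taken relative to vehicle.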

[2] = NCI Yeast Anticancer Drug Screen. Data for the mec2-1 strain (AID 157); details: S. cerevisiae mec2-1 strain, at 50.0 µM, hits give high values
Method in brief: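 Strain: mec2-1 (DNA repair/cell cycle alteration). Compound exposure, then growth measured; inhibition expressed relative to vehicle.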

[3] = NCI Yeast Anticancer Drug Screen. Data for the sgs1 mgt1 strain (AID 161);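 further: 0% = growth of cultures given vehicle only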; details: S. cerevisiae sgs1 mgt1 strain, at 50.0 µM, hits give high values
Method in brief: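 Test agents were incubated with a DNA-repair-mutant yeast strain. Growth was then read and compared against vehicle-treated controls.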

[4] = NCI Yeast Anticancer Drug Screen. Data for the cln2 rad14 strain (AID 165);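 further: 0% = growth equal to vehicle treated cultures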; details: S. cerevisiae cln2 rad14 strain, at 50.0 µM, hits give high values
Method in brief: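 Compounds are applied to the cln2 rad14 yeast strain, and growth is then compared with that of vehicle-treated cultures to give inhibition.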

[5] = NCI Yeast Anticancer Drug Screen. Data for the bub3 strain (AID 167); details: S. cerevisiae bub3 mutant strain, at 50.0 µM, hits give high values
Method in brief: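 In this screen, a yeast mutant lacking normal mitotic checkpoint function is challenged with compound. Relative growth versus vehicle gives the inhibition value.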

[6] = NCI Yeast Anticancer Drug Screen. Data for the mlh1 rad18 strain (AID 175); details: S. cerevisiae mlh1 rad18 strain growth inhibition; at 50.0 µM; hits give high values
Method in brief: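 Read-out is yeast growth inhibition, calculated against vehicle-only controls. The compound was applied to a strain engineered with DNA damage repair alterations.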

Measured: growth inhibition

Cc1c(O)ccc2c1CCCC2
inactive: [1] 7.05% | [2] 5.75% | [3] -4.8% | [4] -34.2% | [5] 6.1% | [6] 4.65%

C=C1C2CC[C@@]3(CC[C@@H]4[C@@]5(C)CCC[C@@]4(CN4CCO[C@H]45)[C@@H]3C2)[C@@H]1O
inactive: [1] -2.4% | [2] -5.9% | [3] 11.1% | [4] 25.9% | [5] 11.2% | [6] -5.5%

c1ccc(-c2n[nH]c3c2CCCc2ccccc2-3)cc1
inactive: [1] 4.7% | [2] -9.7% | [3] 7.35% | [4] -12% | [5] 3.3% | [6] 25.4%

C[n+]1ccccc1CCC(=O)Nc1ccccc1
inactive: [1] -0.65% | [2] 14.9% | [3] 2.05% | [4] 0.05% | [5] 0.7% | [6] -17.9%

Clc1ccc(-c2nnc(-c3ccccc3)o2)cc1Cl
inactive: [1] -8.4% | [2] -24.8% | [3] -0.4% | [4] 16% | [5] -18.9% | [6] -6.5%

CCCNC(=O)Nc1ccc(OCC)cc1
inactive: [1] 0.1% | [2] -11.3% | [3] -14.8% | [4] -36.8% | [5] 2.2% | [6] 5.5%

C[N+](C)(C[Si](C)(C)C)C1CCCCCCCCCCC1
inactive: [1] 11.4% | [2] 1.3% | [3] -8.8% | [4] -10.9% | [5] 14.1% | [6] 22.2%

Cc1ccc2c(O)c3c(cc2c1O)C(=O)c1ccccc1C3=O
inactive: [1] 30.2% | [2] 0.75% | [3] 20.4% | [4] 21.3% | [5] -0.85% | [6] 31.2%

CC(C)(C)c1cc(C(c2ccc3c(c2)OCO3)N2CCOCC2)c(O)c(C(C)(C)C)c1 (configuration not stated)
inactive: [1] 12.3% | [2] -12.3% | [3] -2.05% | [4] 14.8% | [5] 13.1% | [6] 16.9%

O=C(CN1C(=O)c2ccccc2C1=O)OCC(=O)c1ccccc1
inactive: [1] 18.9% | [2] 12.4% | [3] 1.5% | [4] 0.4% | [5] 12.9% | [6] 4.4%

CCc1cccc(CC)c1Nc1nc(-c2ccccc2-c2ccccc2)cs1
inactive: [1] -29.1% | [2] -4.4% | [3] -7.05% | [4] -99.2% | [5] -20.9% | [6] -39.9%

CCOC(=O)C1(Br)C(c2ccccc2)NC(=O)N(C2OC(COC(=O)c3ccccc3)C(OC(=O)c3ccccc3)C2OC(=O)c2ccccc2)C1(C)Br (configuration not stated)
inactive: [1] -25.4% | [2] -28.4% | [3] -27.9% | [4] 6.4% | [5] 7% | [6] -22.8%

COc1c2cc(C(C)(C)C)cc1CSCc1cc(C(C)(C)C)cc(c1OC)CCCCC2
inactive: [1] -1.25% | [2] -3.4% | [3] 16.2% | [4] -14.1% | [5] -14.6% | [6] -1.6%

O=c1c(SCc2ccc(Cl)c(Cl)c2)c(SCc2ccc(Cl)c(Cl)c2)cnn1-c1ccccc1
inactive: [1] -8.5% | [2] -11.5% | [3] -6.05% | [4] -1.6% | [5] -13.4% | [6] 15.3%

COc1cc([N+](=O)[O-])c(F)cc1F
inactive: [1] -0.05% | [2] 0.85% | [3] -0.05% | [4] -20.1% | [5] 9.35% | [6] -3.1%

CN(C)CC(CN(C)C)C(=O)C(C)(C)C
inactive: [1] 9.45% | [2] -1.95% | [3] 22.7% | [4] -7.7% | [5] 7.8% | [6] 13.8%

CCc1c2cc(OC)c(OC)cc2cc2c3cc(OC)c(OC)cc3cc[n+]12 (tested in a mixture with another compound)
inactive: [1] -23.1% | [2] -22.4% | [3] -20.1% | [4] -20.9% | [5] -42% | [6] -11.7%

— PubChem BioAssay (NCI)
